Laboratory results as given in the supplement of paper PMC6555819.

How the values were obtained:
Experiment in all cases: PBM binding z-score (relative to random genomic background probes); higher = stronger binding; sequences stand for … in GC…GCGATTGACAGCGTAGAATGAAGG
[1] = test system: FXR:RXRa (NR concentration 270 nM, RXRa partner concentration 90 nM)
Method in brief: (§1)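 Binding z-scores take random background probes as their reference. They come from custom Agilent 4×180K protein-binding microarrays incubated 1 h with ligand-free nuclear receptor dimers, with antibodies against each partner (one per run) detecting binding. Scanned fluorescence was regression-normalized.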

[2] = test system: LXRa:RXRa (NR concentration 270 nM, RXRa partner concentration 90 nM)
Method in brief: as §1

[3] = test system: LXRa homodimer (NR concentration 270 nM)
Method in brief: as §1

[4] = test system: LXRb:RXRa (NR concentration 270 nM, RXRa partner concentration 90 nM)
Method in brief: as §1

[5] = test system: LXRb homodimer (NR concentration 270 nM)
Method in brief: as §1

[6] = test system: PPARa:RXRa (NR concentration 270 nM, RXRa partner concentration 90 nM)
Method in brief: as §1

[7] = test system: PPARg:RXRa (NR concentration 180 nM, RXRa partner concentration 90 nM)
Method in brief: as §1

[8] = test system: PPARg:RXRa 270nM:90nM, anti-RXR (NR concentration 270 nM, RXRa partner concentration 90 nM)
Method in brief: as §1

[9] = test system: PPARg:RXRa 30nM:10nM, anti-RXR (NR concentration 30 nM, RXRa partner concentration 10 nM)
Method in brief: as §1

[10] = test system: PPARg:RXRa 90nM:30nM, anti-RXR (NR concentration 90 nM, RXRa partner concentration 30 nM)
Method in brief: as §1

[11] = test system: PPARg:RXRa DBDmut IVT, anti-RXR (DBD mutation: RXRa K156A/R161A, NR concentration 270 nM, RXRa partner concentration 90 nM)
Method in brief: as §1

[12] = test system: PPARg:RXRa IVT, anti-PPARg (NR concentration 270 nM, RXRa partner concentration 90 nM)
Method in brief: as §1

[13] = test system: PPARg DBDmut:RXRa IVT, anti-PPARg (DBD mutation: PPARg1 K132A/R137A, NR concentration 270 nM, RXRa partner concentration 90 nM)
Method in brief: as §1

[14] = test system: PPARg DBDmut IVT, anti-PPARg (DBD mutation: PPARg1 K132A/R137A, NR concentration 270 nM)
Method in brief: as §1

[15] = test system: PPARg homodimer (NR concentration 180 nM)
Method in brief: as §1

[16] = test system: PXR:RXRa (NR concentration 270 nM, RXRa partner concentration 90 nM)
Method in brief: as §1

[17] = test system: PXR homodimer (NR concentration 270 nM)
Method in brief: as §1

[18] = test system: RARa:RXR (NR concentration 270 nM, RXRa partner concentration 90 nM)
Method in brief: as §1

[19] = test system: RARa homodimer (NR concentration 270 nM)
Method in brief: as §1

[20] = test system: RARb:RXRa (NR concentration 270 nM, RXRa partner concentration 90 nM)
Method in brief: as §1

Row | Sequence | PBM binding z-score [1] | PBM binding z-score [2] | PBM binding z-score [3] | PBM binding z-score [4] | PBM binding z-score [5] | PBM binding z-score [6] | PBM binding z-score [7] | PBM binding z-score [8] | PBM binding z-score [9] | PBM binding z-score [10] | PBM binding z-score [11] | PBM binding z-score [12] | PBM binding z-score [13] | PBM binding z-score [14] | PBM binding z-score [15] | PBM binding z-score [16] | PBM binding z-score [17] | PBM binding z-score [18] | PBM binding z-score [19] | PBM binding z-score [20]
1 | CAAACTAGGTCAAGGTCAAACTCGGTTTGTGCCA | 7.27 | 5.63 | 4.45 | 4.69 | 1.71 | 6.2 | 9.59 | 7.65 | 6.72 | 7.91 | 7.83 | 8.72 | 1.79 | 1.1 | 2.32 | 5.44 | 2.6 | 5.03 | 1.19 | 5.27
2 | CCGACTGGGGCAGCAAGGTTACCATACCATCCGG | -0.0165 | -0.101 | -0.322 | -0.094 | -0.744 | 0.883 | 0.917 | 0.659 | -0.509 | 0.147 | 1.54 | 2.54 | -0.529 | -1.62 | 0.27 | 0.264 | -0.339 | 0.662 | -0.434 | 1.39
3 | CGTCAAAGTTCAAGGTAACGTTACAGAAAGCAGC | 6.48 | 5.5 | 3.04 | 3.64 | 1.12 | 4.78 | 4.55 | 5.04 | 2.28 | 4.37 | 1.03 | 2.42 | 0.621 | 1.08 | 3.53 | 4.49 | 3.12 | 3.46 | 2.12 | 5.26
4 | ATATGTAGGTTACAACCGGGTCATTCAGGCTATG | 2.4 | 4.01 | 1.33 | 2.93 | 0.715 | 4.68 | 5.74 | 5.17 | 3.03 | 4.61 | 7.11 | 7.41 | 3.31 | 2.35 | 2.21 | 3.88 | 1.71 | 3.96 | 0.487 | 2.36
5 | ACAGACAGGTGAGTGAACGTAACTCAGCTGGACG | -0.265 | -0.366 | -0.561 | -0.436 | -0.532 | -0.0939 | 0.744 | -0.203 | -0.222 | -0.308 | 0.689 | 0.457 | 0.319 | -1.39 | -0.743 | -0.554 | -0.547 | -0.741 | -0.186 | 0.247
6 | TCTCGGTGGACACGAAGGTCAGAGCTTTCCAGAG | 0.952 | 0.962 | 0.157 | 1.36 | -0.833 | 2.04 | 0.78 | 2.38 | 2.3 | 2.3 | 1 | 0.976 | -1.18 | -1.31 | 0.842 | 1.38 | -0.107 | 1.55 | -0.711 | 2.57
7 | CTACTAAGGTGAACAAGGTCGTTGATTACTATTC | 1.84 | 1.76 | 0.193 | 2.02 | -0.227 | 3.07 | 1.47 | 1.99 | 0.156 | 1.06 | 3.87 | 3.07 | 0.656 | 0.383 | 1.12 | 3.22 | 2.35 | 3.18 | 0.606 | 2.4
8 | TCTTGTAGATCAAAGGTTAAGAAGGCCGAAGCCT | 1.58 | 2.1 | -0.0136 | 1.83 | -0.281 | 4.6 | 8.22 | 8.32 | 9.13 | 9.04 | 2.13 | 4.06 | 0.462 | 0.582 | 0.29 | 2.19 | 0.104 | 3.33 | -0.0225 | 1.98
9 | ATATGTAGGTTAAGGGTCATTCAAGTTGGTTCGC | 5.1 | 5.2 | 2.81 | 4.68 | 1.33 | 6.53 | 11.5 | 9.66 | 9.8 | 10.8 | 7.49 | 7.7 | 1.56 | 1.82 | 3.15 | 5.92 | 1.73 | 5.73 | 1.9 | 3.79
10 | CAAACTAGATCACCGGAAGGTCAAAGTCCGCATG | 3.07 | 3.21 | 3.33 | 3.19 | 1.2 | 3.85 | 2.04 | 2.62 | 0.824 | 1.84 | 3.34 | 3.13 | 0.538 | 0.366 | 2.31 | 3.54 | 1.53 | 3.99 | 1.63 | 3.21
11 | TTACCAAGGTGAGCTGGGGTCGTTGATCCAACTC | 0.996 | 0.819 | -0.542 | 1.37 | -0.609 | 2.37 | 0.431 | 1.19 | -0.099 | 0.415 | 0.928 | 2.07 | -0.594 | -0.348 | 0.0514 | 4.52 | 0.268 | 2.72 | -0.868 | 1.55
12 | CCTGCTAGGTCATCGTCAGCTAATCTACAGTATG | 3.85 | 2.89 | 0.112 | 1.87 | -0.413 | 3.5 | 2.06 | 2.75 | 0.439 | 1.47 | 4.49 | 3.59 | -0.277 | -0.677 | 0.929 | 1.45 | -0.29 | 2.39 | -0.471 | 4.03
13 | AGAATGAGGTTATTTAGATCAGGGAATTGCGGTC | 2.23 | 1.9 | 0.538 | 1.56 | 0.456 | 2.9 | 1.33 | 1.89 | 0.586 | 1.17 | 2.96 | 2.43 | 1.1 | 0.243 | 1.23 | 1.34 | 0.696 | 1.6 | 0.731 | 1.38
14 | TCTTGTAGATCAAAGGTTAAGATAGCCGAAGCCT | 1.76 | 2.11 | 0.243 | 2.23 | 0.104 | 4.83 | 8.74 | 8.06 | 8.48 | 9.71 | 2.14 | 4.36 | 0.743 | 0.848 | 2.49 | 2.29 | -0.253 | 3.37 | 0.787 | 1.98
